PubChem BioAssay AID720706 (Broad Institute, 2013)
Screen size: about 350,000 compounds; about 5,500 (1.6%) were called active.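 Rule for the calls: active = significant combined selectivity score with lowered wild-type GFP, culture density cut under 30%, mutant RFP and density less affected; inactive = any of these conditions unmet.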 The entries come from a sample that favours actives as a whole.

Assay: GFP drop in mixed WT/humanized-ribosome E. coli culture – GFP/RFP fluorescence, OD600, single point, bacterial rRNA inhibitor project, primary screen (AID 720706)
Details: E. coli WT GFP vs humanized-ribosome RFP mutants, 24 h; GFP signal change (wild-type ribosome): stronger effect = lower value, DMSO median 0, no signal -100; OD600 change: measured here: OD600 growth, DMSO median 0, no signal -100; RFP signal change: measured here: RFP humanized mutant strains, DMSO median 0, no signal -100, concentration not given here
In the case of `CNC[C@@H]1Oc2ccc(NS(=O)(=O)c3c(C)noc3C)cc2CC(=O)N([C@@H](C)CO)C[C@@H]1C`, the GFP signal change (wild-type ribosome) is reported as 1.9% (inactive), the OD600 change is reported as 3.17% and the RFP signal change is reported as 1.62%. For `Cc1cc(C)c2cc(CN(Cc3cccs3)Cc3nnnn3CC3CCCO3)c(=O)[nH]c2c1` (centres undefined), the GFP signal change (wild-type ribosome) was -37.2% (active), the OD600 change was -22.2% and the RFP signal change was -2.73%. For `COc1ccccc1N1CCN(Cc2ccc(OC)c3ccccc23)CC1`, the GFP signal change (wild-type ribosome) was -21.9% (active), the OD600 change was -8.32% and the RFP signal change was -3.95%. In the case of `CNC[C@H]1Oc2ccc(NC(=O)NC(C)C)cc2C(=O)N(C)C[C@@H]1C`, the GFP signal change (wild-type ribosome) is reported as 4.42% (inactive), the OD600 change is reported as 7.25% and the RFP signal change is reported as 0.095%. In the case of `Cc1noc(C)c1NC(=O)N(C)C[C@H]1OCCCC[C@@H](C)Oc2ccc(NC(=O)NC(C)C)cc2C(=O)N([C@@H](C)CO)C[C@H]1C`, the GFP signal change (wild-type ribosome) is reported as -0.208% (inactive), the OD600 change is reported as -7.75% and the RFP signal change is reported as -1.31%. In the case of `CSc1nnc(NC(=O)c2nc(S(=O)(=O)Cc3ccc(C)cc3)ncc2Cl)s1`, the GFP signal change (wild-type ribosome) is reported as 2.78% (inactive), the OD600 change is reported as -0.98% and the RFP signal change is reported as 0.486%. With `Clc1ccc(C[n+]2cc(-c3ccccc3)n3c2CCC3)cc1` the GFP signal change (wild-type ribosome) was 2.79% (inactive), the OD600 change was -1.72% and the RFP signal change was -0.921%. With `CC(C)[C@@H]1COCc2cnnn2CCC[C@H](C)C(=O)N1` the GFP signal change (wild-type ribosome) was 1.6% (inactive), the OD600 change was 7.64% and the RFP signal change was 1.53%. With `COc1cccc(NC(=O)N[C@H]2C=C[C@@H](CC(=O)Nc3ccc(-c4ccccc4)cc3)O[C@@H]2CO)c1` the GFP signal change (wild-type ribosome) was -12.2% (inactive), the OD600 change was -10.6% and the RFP signal change was 2.22%. For `CCNC(=O)[C@H]1[C@H](CO)[C@H]2Cn3c(cccc3=O)[C@@H]1N2Cc1cc(F)ccc1F`, the GFP signal change (wild-type ribosome) was 0.156% (inactive), the OD600 change was 3.74% and the RFP signal change was 1%. For `CCOc1ccc(-c2cc(C(=O)N/N=C/c3ccc(O)cc3)c3ccccc3n2)cc1`, the GFP signal change (wild-type ribosome) was 12.1% (inactive), the OD600 change was 6.6% and the RFP signal change was 2.19%. With `C[C@H]1CCCCO[C@@H](CN(C)S(=O)(=O)c2ccc(Cl)cc2)[C@@H](C)CN([C@@H](C)CO)C(=O)c2cc(NS(=O)(=O)c3cn(C)cn3)ccc2O1` the GFP signal change (wild-type ribosome) was -1.49% (inactive), the OD600 change was -13.7% and the RFP signal change was 2.11%. In the case of `O=S(=O)(Cc1ccccc1)NCC[C@@H]1CC[C@@H](NS(=O)(=O)c2ccccc2)[C@@H](CO)O1`, the GFP signal change (wild-type ribosome) is reported as -0.181% (inactive), the OD600 change is reported as 0.151% and the RFP signal change is reported as 1.58%. For `CC(=O)O[C@]1(C(C)=O)CC[C@H]2[C@@H]3C=C(C)C4=CC(=O)CC[C@]4(C)[C@H]3CC[C@@]21C`, the GFP signal change (wild-type ribosome) was -55.8% (inactive), the OD600 change was -76.8% and the RFP signal change was -10.6%. With `Cc1ccc2c(c1)C1C[N+](C)(CC(=O)c3ccccc3)CCC1N2C(=O)c1ccccc1Cl` (centres undefined) the GFP signal change (wild-type ribosome) was -33.1% (active), the OD600 change was -36.3% and the RFP signal change was 20.4%. In the case of `CNC[C@@H]1Oc2ccc(NC(C)=O)cc2CC(=O)N(C)C[C@@H]1C`, the GFP signal change (wild-type ribosome) is reported as -0.631% (inactive), the OD600 change is reported as 1.55% and the RFP signal change is reported as 0.729%. With `CCCn1c(NC(=O)C23CC4CC(CC(O)(C4)C2)C3)nc2ccccc21` the GFP signal change (wild-type ribosome) was -30.1% (inactive), the OD600 change was -35.7% and the RFP signal change was 3.93%. With `Cc1ccc(S(=O)(=O)N2CCN(c3ccccc3)CC2)cc1C` the GFP signal change (wild-type ribosome) was -16.3% (inactive), the OD600 change was -15.2% and the RFP signal change was -8.46%.
